Most compounds without a hit are left out; they make up all but 19% or so of the library.
HT1080-NT tox: kills 2HG-producing HT-1080-NT fibrosarcoma cells; HT-1080-NT fibrosarcoma viability, CellTiter-Glo ATP luminescence, 48 h; Potency, µM (doses to about 46.1 µM), for the others: at the top dose activity, negative = less viability, actives largely listed as cytotoxic; hit rate 1.6% among 360,000; AID 686970;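 note: NT is the 2HG producing partner of a matched IDH1 knockdown line; potency is the fitted concentration of half-maximal effect; 0% = DMSO-treated cells and -100% = media-only wells without cells; nearly all actives have a fitted effect of over 55% in size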
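750 cells/well, RPMI + 5% FBS; 2 h settle, compound pin-transfer, 48 h at 37 degrees C. CellTiter-Glo 10 min RT, luminescence. Normalized to DMSO and media-only wells.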
HT1080 IDH1KD tx: HT-1080 IDH1 knockdown cell toxicity (counter line); AID 686971; hit rate 2% among 360,000; HT-1080 IDH1 knockdown viability, ATP luminescence, 48 h; Potency, µM (doses to about 46.1 µM), inactives show top-dose activity, negative = toxicity, most hits filed as cytotoxic;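 note: potency is the fitted concentration of half-maximal effect; 0% = DMSO wells and -100% = cell-free medium wells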
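HT-1080-IDH1KD cells (IDH1 knocked down), 750/well in RPMI with 5% FBS, treated with compound 48 h at 37 degrees C. Viability by CellTiter-Glo luminescence, normalised to DMSO and no-cell wells; concentration-response curves classed.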
TDP1 cell noCPT: qHTS for Inhibitors of human tyrosyl-DNA phosphodiesterase 1 (TDP1): qHTS in cells in absence of CPT; AID 686978, 2013; Potency, µM (top dose mostly 46.2 µM), for inactives: top-dose activity change, negative = growth inhibition, hits mostly inhibitors; DT40 Tdp1-/- hTDP1 cells, no CPT, ATP luminescence, 48 h; hit rate 15% among 420,000; note: potency is the fitted concentration of half-maximal effect; nearly all actives have a fitted effect of over 55% in size
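Seeded 400 DT40-hTDP1 cells/well (vehicle DMSO, no 20 nM CPT); pinned compounds; ≥48 hr at 37 °C; CellTiter-Glo luminescence as viability measure.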
IL-1B inflam inh: blocks inflammasome-driven IL-1 beta release; THP-1 LPS/ATP IL-1B secretion, AlphaLISA, 16 h; stronger effect = lower value; activity change, % at 57.5 µM; hit rate 4.7% among 360,000; AID 743279; in the data active = activity change below about -50%; inconclusive = mostly about -30% to -49%
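Secreted IL-1B measured by AlphaLISA bead assay after 16 h compound exposure of THP-1 cells; compounds (final up to 57.5 uM) added 1 h before LPS (250 ng/mL) and ATP (1.25 mM) stimulation; lower signal means less secretion.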
ELG1 DNA repair: inhibitors of ELG1-dependent DNA repair in HEK293T cells. HEK293T ELG1-luciferase reporter, luminescence, 16 h; DNA damage induced by 5-fluorouridine. Potency, µM (titrated, usually from 46.1 µM), inactives show top-dose activity change, negative = inhibition, hits mostly inhibitors. hit rate 2.3% among 330,000; note: potency is the fitted concentration of half-maximal effect; nearly all actives have a fitted effect of over 55% in size
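Quantitative HTS, concentration-response format. 2,000 cells/well co-treated with 5-fluorouridine and compound, 16 hr in 5% CO2 at 37 °C; ONE-Glo luminescence read after 30 min.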
TDP1 cell CPT: DT40-hTDP1 cell growth loss with CPT. chicken DT40 Tdp1-/-;hTDP1 cells + 20 nM CPT, ATP luminescence, 48 h. Potency, µM (series often up to 46.2 µM), for inactives: at the top dose activity change, negative = growth inhibition, usual class: inhibitors. hit rate 12% among 420,000; note: potency is the fitted concentration of half-maximal effect; nearly all actives have a fitted effect of over 55% in size
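Chicken DT40 Tdp1-/- cells stably complemented with human TDP1 were seeded at 400 cells/well in medium containing 20 nM camptothecin, exposed to pin-transferred compounds, and grown at 37 °C for at least 48 hr. Viability was read as ATP luminescence.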
ELG1 FLuc counter: luciferase inhibition in cell-free luciferin readout for ELG1 hits | shares compounds with ELG1 DNA repair | cell-free firefly luciferase luminescence counter-screen, ViewLux | Potency, µM (series often up to 46.1 µM), without a hit: at the highest dose activity change, negative = inhibition, actives largely listed as inhibitors | hit rate 3% among 350 | AID 624247; note: potency is the fitted concentration of half-maximal effect
ELG1 Luc conf: inhibits ELG1-dependent DNA repair in HEK293T cells, confirmed. hit rate 68% among 670. shares compounds with ELG1 DNA repair. HEK293T ELG1-luciferase levels, luminescence; cells co-treated with 5-fluorouridine. AID 624248. Potency, µM (highest dose often 46.1 µM), inactives show at the highest dose activity change, negative = inhibition, usual class: inhibitors; note: potency is the fitted concentration of half-maximal effect; nearly all actives have a fitted effect of over 55% in size
ELG1-Luc MMS: confirmation of human ELG1 repair inhibitors, MMS stimulated; shares compounds with ELG1 DNA repair; HEK293T luciferase-tagged ELG1 level, MMS stimulated; Potency, µM (top dose mostly 46.1 µM), for the others: at the top dose activity change, negative = inhibition, actives largely listed as inhibitors; hit rate 53% among 670; AID 624249; note: potency is the fitted concentration of half-maximal effect; nearly all actives have a fitted effect of over 60% in size
ELG1 5-FU: confirmation of ELG1 repair inhibitors: viability with 5FU | cell viability with 5-FU, ELG1-dependent repair | 670 tested, under 10 active | shares compounds with ELG1 DNA repair | Potency, µM (top dose mostly 46.1 µM), without a hit: at the top dose activity change, negative = viability loss, most hits filed as cytotoxic;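 note: ELG1-luc HEK293T cells cotreated with 5-fluorouridine at 10 µM final; potency is the fitted concentration of half-maximal effect; viability measured 16 h after compound addition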
ELG1 MMS viab: confirmation of ELG1 repair inhibitors: viability with MMS; shares compounds with ELG1 DNA repair; Cell viability with MMS, ELG1-dependent DNA repair; Potency, µM (series often up to 46.1 µM), for the others: at the highest dose activity change, negative = viability loss, most hits filed as cytotoxic; hit rate 33% among 670;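 note: ELG1-luc HEK293T cells co-treated with 10 µM MMS; potency is the fitted concentration of half-maximal effect; viability read 16 h after compound addition; nearly all actives have a fitted effect of over 60% in size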
ELG1 unstim viab: counter-screen for ELG1 repair inhibitors: unstimulated cell viability | shares compounds with ELG1 DNA repair | cell viability counter-screen, unstimulated, luminescence | Potency, µM (series often up to 45.9 µM), for the others: at the highest dose activity change, negative = loss of viability, usual class: cytotoxic | hit rate 8% among 900 | AID 624252;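 note: potency is the fitted concentration of half-maximal effect; compound exposure lasted 16 hours before reading; nearly all actives have a fitted effect of over 55% in size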
FLuc biochem: firefly luciferase inhibition counter-screen. shares compounds with ELG1 DNA repair. purified firefly luciferase, luminescence counter-screen. Potency, µM (highest dose often 57.5 µM), for the others: top-dose activity, negative = inhibition, most hits filed as inhibitors. hit rate 10% among 350. AID 624253; note: potency is the fitted concentration of half-maximal effect
* marks the source's active call; other numbers are inactive results; ? = inconclusive; / = no result shown. Unless noted, calls come from the whole dose curve; as a rule, active = well fitted curve in the direction sought with a large enough effect; inconclusive = small, poorly fitted or top-dose-only effect, or another doubt; inactive = no such curve, though single readings can be large; an effect the other way counts as inactive or inconclusive. Unless noted, % is set by controls: 0 for no effect and ±100 for the full control effect.

SMILES	HT1080-NT tox	HT1080 IDH1KD tx	TDP1 cell noCPT	IL-1B inflam inh	ELG1 DNA repair	TDP1 cell CPT	ELG1 Luc conf	ELG1-Luc MMS	ELG1 5-FU	ELG1 MMS viab	ELG1 unstim viab	others
C=CC[C@@H](CC(=O)NCCO)C(=O)NC[C@H](OC(=O)[C@@H](CC=C)Cc1ccc(F)cc1)c1ccccc1	-29.2%	-10.9%	11.6µM*	-14.8	3.26µM*	14.6µM*	?	14.1µM*	?	-19.6%	-14.4%
CSc1cccc(NS(=O)(=O)c2ccc(F)cc2)c1	-16.0%	-11.4%	-20.3%	15.1	-9.8%	-20.3%	/	/	/	/	/
CC(C)n1cnc2c(NCc3ccccc3)cc(N[C@H](C)CO)cc21	23.1µM*	23.1µM*	4.61µM*	109.8	4.11µM*	2.31µM*	7.91µM*	0.445µM*	15.8µM*	0.705µM*	8.88µM*
O=C1CCN(Cc2ccccc2)C=C1c1ccc2ccccc2c1	-2.6%	2.6%	-16.7%	-2.9	?	-29.7%	/	/	/	/	-2.2%
COc1cccc(S(=O)(=O)NC2CCN(C#N)C2)c1 (stereo not given)	/	/	/	/	24.0%	/	/	/	/	/	/
O=C(C1CCCC1)N1CCC(CC2CC(c3cccc(Br)c3)=NO2)(C(=O)NCC2CCCCC2)CC1 (stereo not given)	-8.2%	-6.0%	?	0.0	4.11µM*	16.4µM*	15.8µM*	?	1.8%	-19.0%	?
COc1ccc(C)cc1NC(=O)CN1CCCC1c1ccc2c(c1)OCCCO2 (stereo not given)	1.2%	-16.6%	?	-1.4	4.11µM*	?	3.15µM*	17.7µM*	?	?	-9.5%
CN(C(=O)CN1C(=O)c2ccccc2S1(=O)=O)C1CCCCC1	-8.0%	-10.6%	-13.6%	16.9	?	0.5%	/	/	/	/	-2.1%
CN(C)c1ccc(/C=C2\CCc3ccccc32)cc1	/	/	?	/	/	?	/	/	/	/	-6.2%

Compound activity from PubChem.
